Consider 96 compounds from PubChem BioAssay AID431 (Sanford-Burnham Center for Chemical Genomics, 2006).

Hit rate of the full screen: of about 63,000 compounds, about 1,100 (1.7%) were called active. This is one part of a sample in which actives are shown more often than they occur. Measured potencies and affinities stand elsewhere. Values without a mark were called inactive.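 The calls were made as follows: active = compounds whose percent cytotoxicity in the single-dose primary screen, scaled between solvent and toxic-drug controls, exceeds 50; inactive = the rest.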

This assay in a line: cytotoxicity in KRAS-transformed pancreatic duct cells, primary screen, cell-based, fluorescence, HTS (AID 431).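 Also: 0% = DMSO solvent wells and 100% = doxorubicin-treated wells.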 Particulars: HPDE-C7K KRASV12 cells, Alamar Blue viability, 48 h; at 10 µM; hits give high values.
On to `Fc1ccccc1CSc1nnnn1-c1ccc2c(c1)OCO2`, for which the cytotoxicity was 2.3%. Then `Cc1cc(N2CCN(c3cccc(C(F)(F)F)c3)CC2)n2ncnc2n1`, with -14.7%. Then `Cc1ccccc1-c1cc(-c2ccccc2O)n[nH]1`, with 44%; and `O=C(O)CCn1[nH]c(=O)ccc1=O`, with -18.2%; and `O=C(NC1CCCC1)C1CC1c1ccccc1` (stereo unspecified), with 17.8%.

`CCCn1c(=N)n(CC(O)COc2cccc(C)c2)c2ccccc21` (stereo unspecified): the cytotoxicity was 12.4%. Then `CNC(=O)C1CC(=O)N(Cc2ccc3c(c2)OCO3)C(=Nc2ccc(F)cc2)S1` (stereo unspecified), with -2.3%; and `O=C(COc1ccc(F)c(Cl)c1)c1ccc[nH]1`, with -3.1%.

Take `COc1cccc(NC(=O)C2CCCN(S(=O)(=O)c3cccc4cccnc34)C2)c1` (stereo unspecified): the cytotoxicity is 20.1%. As to `CCN(CC)c1ccc(NC(=O)c2cccc(C)c2OC)c(C)c1`, the cytotoxicity is 2.9%.

`O=C(Cc1ccc(-c2ccccc2)cc1)N1CCOCC1`: the cytotoxicity is -4.1%. Then `Cc1ccccc1S(=O)(=O)Cc1ccc(C(=O)NCCN2CCN(Cc3ccccc3)CC2)o1`, with 3.7%; and `COc1cccc(N2C(=O)CC(N3CCC(C(N)=O)(N4CCCCC4)CC3)C2=O)c1` (stereo unspecified), with -2.6%; and `Cc1cccc(N(CC(=O)NC2CCCCC2)C(=O)CCC(=O)Nc2cc(C)ccn2)c1`, with -11.1%.

Regarding `Cc1nc(NCc2ccco2)c2c3c(sc2n1)CCC3`, the cytotoxicity is 52% (active). For the compound `O=C(Nc1cc(C(=O)N2CCOCC2)ccc1N1CCCC1)c1cccs1`, the cytotoxicity is -2.1%. On to `CCn1c(SCC(=O)NCCc2ccc(F)cc2)nnc1-c1cccs1`, for which the cytotoxicity was 4.9%.

`COC(=O)COc1ccc(S(=O)(=O)Nc2cc(OC)ccc2OC)cc1`: the cytotoxicity is 0%. Then `CN1CCN(c2ncnc3c2sc2nc(N4CCCC4)c4c(c23)CC(C)(C)OC4)CC1`, with -9.3%. In the case of `O=C1c2oc3ccccc3c(=O)c2C(c2ccc(Br)cc2)N1c1ncccn1` (stereo unspecified), the cytotoxicity is 5.4%. Then `c1ccc2c(c1)C(=NCC1CCCO1)NC2=NCC1CCCO1` (stereo unspecified), with 8.3%; and `COc1ccccc1CC(=O)N1CCN(c2cccc(C(F)(F)F)c2)CC1`, with -1.7%; and `CCOC(=O)c1c(C)[nH]c(C(=O)CSc2nnnn2-c2ccccc2)c1C`, with -2.7%.

Regarding `CCn1cc(C(=O)NCc2ccccn2)c(=O)c2cc(F)c(N3CCN(C)CC3)cc21`, the cytotoxicity is 2.1%. Take `COCCCNC(=O)CCn1c(=O)c2ccccc2n(CC(=O)Nc2ccccc2C)c1=O`: the cytotoxicity was 1.7%. Consider `Cn1c(NCc2ccco2)nc2c1c(=O)n(Cc1ccc(Cl)c(Cl)c1)c(=O)n2C`, for which the cytotoxicity is 8.9%.

For `COc1cc(C2CC(=O)c3c([nH]c(C(=O)OCCOC(C)C)c3C)C2)cc(OC)c1OC` (stereo unspecified), the cytotoxicity is 5.8%. Then `CCc1ccc(OCC(=O)NCc2ccco2)c(Br)c1`, with -5.8%; and `O=C(Nc1nc2ccccc2n1CCN1CCCC1)c1ccc(Cl)cc1`, with 62.1% (active). As to `CCOC(=O)N1CCN(c2ncnc3c2[nH]c2ccc(OC)cc23)CC1`, the cytotoxicity was 18.4%.

For `O=C(Nc1ccc2nc(-c3ccccc3)oc2c1)c1ccco1`, the cytotoxicity is 71.7% (active).

On to `CCC(C)(C)n1nnnc1C(c1cc2ccc(OC)cc2[nH]c1=O)N1CCc2ccccc2C1` (stereo unspecified), for which the cytotoxicity is 35%. Then `Fc1cc2ncn(Cc3ccccc3)c2cc1F`, with -20.3%; and `CC1CCCCC1NC(=O)CN1CCN(Cc2ccccc2Cl)C1=O` (stereo unspecified), with -7.1%.

For `COc1ccc(N(CC(=O)N2CCN(c3ccccc3)CC2)S(=O)(=O)c2c(C)noc2C)cc1`, the cytotoxicity is -8.3%. Then `CC(=O)Nc1ccc(S(=O)(=O)N2CCC(NC(C)=O)(c3cccc(F)c3)CC2)cc1`, with 8%. Then `CN1CCCN(C(c2ccccc2)c2ccc(Cl)cc2)CC1` (stereo unspecified), with 51% (active); and `Cc1ccc(SC/C(O)=C(\C#N)c2nc3ccccc3n2C)cc1`, with 20.5%. Then `c1coc(-c2nn3c(-c4ccco4)nnc3s2)c1`, with -16.1%; and `O=C(Nc1cccc(NC(=O)c2ccc(-c3cccc(Br)c3)o2)c1)c1ccco1`, with 66.3% (active); and `COCCCNC(=O)c1c(N)n(/N=C/c2cccnc2)c2nc3ccccc3nc12`, with 22.5%. As to `CCCNC(=O)Cc1ncn[nH]1`, the cytotoxicity is 3.6%. As to `Cc1cc(C)c(C)c(S(=O)(=O)NCc2cccnc2)c1C`, the cytotoxicity was -6.4%.

On to `CCOc1cc(C2c3c(n[nH]c3C)C(=O)N2c2ccc(Br)cc2)ccc1O` (stereo unspecified), for which the cytotoxicity is 21.7%.

With `CCOc1ccc(-c2c(C#N)c(N)nc3c2c(=O)n(C)c(=O)n3C)cc1OC`, the cytotoxicity is -3.8%. Take `O=C(COc1cccc2cccnc12)Nc1nccs1`: the cytotoxicity was 8.2%.

Take `Cc1cc(C)n2nc(-c3cccnc3)nc2n1`: the cytotoxicity was 2.1%. Consider `CCN(CC)c1ccc(-c2nn3c(-c4cccnc4)nnc3s2)cc1`, for which the cytotoxicity is 56.4% (active). Then `C=CCn1c(SCC(=O)Nc2ccc(C(=O)OCC)cc2)nnc1-c1cccs1`, with -6.9%; and `COc1ccc(-n2nnnc2SCC(=O)c2cccc(OC)c2)cc1`, with 25.7%; and `CCCCCOC(=O)c1[nH]c2c(c1C)C(=O)CC(c1ccco1)C2` (stereo unspecified), with 51.4% (active). Then `CCOC(=O)CN(C(=O)CSc1nnc(-c2ccc(OC)c(OC)c2)o1)c1ccc(F)cc1`, with -21.9%; and `CC(C)N(C(=O)CSc1nnnn1C1CCCC1)C(C)C`, with -9.6%. With `COc1ccc(CN2CCN(S(=O)(=O)c3ccc(NC(C)=O)cc3)CC2)cc1OC`, the cytotoxicity is -2.4%. Then `COc1ccc(OC)c(C2CC(=O)c3c([nH]c(C(=O)OCC4CCCO4)c3C)C2)c1` (stereo unspecified), with 7.8%; and `CCS(=O)(=O)N1CCN(c2ccccc2F)CC1`, with -12.1%. As to `CCOc1ccc(Nc2cc(C)nc(-n3nc(C)cc3C)n2)cc1`, the cytotoxicity was 40.7%. Then `O=C1c2ccccc2-c2onc3ccc(NCc4ccco4)c1c23`, with 51.6% (active); and `CS(=O)(=O)Nc1cccc2cccnc12`, with 14.8%; and `COC(=O)c1ccc(Oc2cc(C)nc(-n3nc(C)cc3C)n2)cc1`, with 32.6%. Then `COC(=O)C1=C(C)OC(N)=C(C#N)C1C1CCCCC1` (stereo unspecified), with -11.1%. Regarding `c1ccc(-n2c(-c3ccco3)nnc2N2CCOCC2)cc1`, the cytotoxicity is -4.7%. On to `CCOC(=O)c1[nH]c2ccccc2c1NC(=O)CN1CCCCC1`, for which the cytotoxicity is -11.1%.

Regarding `Cc1cc(NC(c2cccnc2)c2ccc3cccnc3c2O)no1` (stereo unspecified), the cytotoxicity is 24.3%. Then `CCOC(=O)c1c(C)n(CC(O)c2ccccc2)c2ccc(O)cc12` (stereo unspecified), with -7.5%; and `COc1cccc(OCc2nc3ncc(Br)cc3[nH]2)c1`, with 64.8% (active). As for `c1ccc(Cn2nnnc2C(c2cccs2)N2CCOCC2)cc1` (stereo unspecified), the cytotoxicity was -11.8%. Then `COc1ccc(-c2nnc(-c3cccs3)o2)cc1OC`, with 7.2%; and `Cc1c(NC(=O)COC(=O)c2cc3c4ccccc4n(C)c3s2)c(=O)n(-c2ccccc2)n1C`, with 19.8%. Then `COc1ccc(CCNC(=O)CSc2nc(-c3ccco3)cc(C(F)(F)F)n2)cc1OC`, with -11.5%; and `CC(C)OC(=O)CSc1nnc(-c2cnccn2)n1C`, with -7.5%.

Take `CCN1C(=O)c2cccc3c(NC(=O)c4ccc5c(c4)OCCO5)ccc1c23`: the cytotoxicity was 95.1% (active). For the compound `Cc1cccc(-n2c(SCC(=O)Nc3nonc3C)nnc2-c2ccoc2C)c1`, the cytotoxicity is -13.8%. On to `O=C(O)CCC(=O)N1CCN(c2cccc(Cl)c2)CC1`, for which the cytotoxicity is -6.3%.

Regarding `Cc1ccc(-c2nnc(N3CCN(S(C)(=O)=O)CC3)c3ccccc23)cc1`, the cytotoxicity is -3.8%.

Consider `Cc1cnc(NC(=O)CSc2ncc(-c3ccccc3)n2Cc2ccco2)s1`, for which the cytotoxicity is -4.7%. Then `Cc1noc(/C=C/NCc2cccnc2)c1S(=O)(=O)N(C)CC(=O)N1CCc2ccccc21`, with 2.4%; and `COc1cc(C2=NOC(C(=O)NCc3ccc(F)cc3)C2)cc(OC)c1OC` (stereo unspecified), with 55.1% (active); and `CC(C)CCn1cnc2c(cnn2-c2ccc(F)cc2)c1=O`, with -10.9%. Then `Cn1nc(-c2ccc(Cl)cc2)c2cc(C(=O)N3CCOCC3)sc21`, with 8.6%. On to `Cn1c(NCCN2CCOCC2)nc2c1c(=O)n(Cc1cccc(Cl)c1)c(=O)n2C`, for which the cytotoxicity was 22.4%. With `COc1cc2c(C#N)c(N3CCN(c4ccccc4OC)CC3)nc(N)c2c(N)n1`, the cytotoxicity is 57.2% (active). Take `COc1cccc(OC)c1C(=O)Nn1c(C2CCC2)nc2ccccc2c1=O`: the cytotoxicity is -10.3%. Then `CCCCCCOC(=O)C1=C(C)NC(=O)NC1c1ccc(O)cc1` (stereo unspecified), with -1.4%. `O=c1oc(-c2cccs2)nc2sc3c(c12)CCCCC3`: the cytotoxicity is 43.5%. Turning to `CN1CCN(C2=Nc3ccccc3Oc3ccc(Cl)cc32)CC1`, the cytotoxicity is -3.2%. Then `Oc1ccc2c(c1)oc1cc(O)ccc12`, with 57% (active); and `Cc1n[nH]c(C)c1S(=O)(=O)Nc1ccc2c(c1)OCCO2`, with 4.3%. Turning to `CC1CC(=O)N(Cc2ccccc2)c2ccccc2N1C=O` (stereo unspecified), the cytotoxicity was 7.1%.

On to `CC(C)(C)c1ccc(Cn2nnc3c(=O)[nH]c(C4CCN(C(=O)Cc5cccs5)CC4)nc32)cc1`, for which the cytotoxicity was 8.5%. Then `O=C(Nc1ccc(CN2CCOCC2)cc1)c1cc2ccccc2o1`, with 5.8%; and `COc1ccc(OCCCC(=O)Nc2ccc3c(c2)OCCO3)cc1`, with 12.2%. Then `O=C(NCc1ccccc1)N1CCC(c2nc3ccccc3[nH]2)CC1`, with -0.6%; and `CCN(CC)S(=O)(=O)c1ccc(OCC(=O)NCc2ccccc2)cc1`, with 7.9%; and `Cc1cccc2cc(C#N)c(N3CCN(C)CC3)nc12`, with 1.8%. Consider `CCN(CC)CCCOc1nc(C)nc2c1oc1ccccc12`, for which the cytotoxicity is 9.8%.
